# Screens: PubChem BioAssay, National Center for Advancing Translational Sciences (NCATS)
# TRPML1 inh: qHTS for Inhibitors of the Human Mucolipin Transient Receptor Potential 1 (TRPML1). activity change, negative = inhibition, % (no concentration beside the values). AID 624415, 2012. Mucolipin-1 (Homo sapiens), Q9GZU1. actives 0.02% (n = 390,000). TRPML1-inducible cells, Ca2+ dye fluorescence, FDSS; active compounds read low; inhibition of EC80 agonist-evoked calcium signal; in the data active means activity change below about -50%; inconclusive means between about -30% and that limit;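 further: stimulus is agonist 54-4 at its EC80 concentration; on the % scale 0 is the no-effect control and ±100 the full control effect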
#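 Tet-induced TRPML1-DL cells loaded with Ca8 no-wash calcium dye were read kinetically on FDSS. Compound addition was followed by EC80 agonist 54-4 (4 uM final); inhibition was read over 110 s.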
# PTHR1 ag: qHTS for PTHR1 Agonists: Primary Screen; Parathyroid hormone/parathyroid hormone-related peptide receptor (Homo sapiens), Q03431; HEK293 GP2 PTHR1 cells, GloSensor cAMP luminescence, 1 h; Potency, µM (doses to about 115 µM), for inactives: at the highest dose activation, most hits filed as activators; actives 0.075% (n = 410,000); AID 743266, 2014; further: potency means the concentration at half of the fitted maximal effect; nearly all actives have a fitted effect of over 55% in size
# Target sequence (Q03431 whole entry, looked up): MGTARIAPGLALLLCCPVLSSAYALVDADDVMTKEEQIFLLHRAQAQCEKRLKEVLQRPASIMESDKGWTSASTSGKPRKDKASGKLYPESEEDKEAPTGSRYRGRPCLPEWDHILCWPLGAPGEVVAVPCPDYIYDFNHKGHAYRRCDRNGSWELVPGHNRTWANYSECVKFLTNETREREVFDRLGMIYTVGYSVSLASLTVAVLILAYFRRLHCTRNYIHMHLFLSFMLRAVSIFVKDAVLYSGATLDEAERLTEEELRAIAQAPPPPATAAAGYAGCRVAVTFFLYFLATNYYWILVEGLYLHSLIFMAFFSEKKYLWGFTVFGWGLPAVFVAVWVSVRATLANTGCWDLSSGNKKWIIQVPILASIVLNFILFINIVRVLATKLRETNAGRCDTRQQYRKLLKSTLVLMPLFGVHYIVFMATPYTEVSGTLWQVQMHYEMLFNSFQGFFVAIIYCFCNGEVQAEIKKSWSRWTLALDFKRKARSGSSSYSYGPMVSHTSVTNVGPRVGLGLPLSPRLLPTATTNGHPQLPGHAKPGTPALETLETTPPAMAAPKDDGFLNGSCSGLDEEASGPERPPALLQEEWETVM
#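 HEK-293-derived GP2 cells expressing PTHR1 and a GloSensor cAMP reporter, 3,000/well, plated overnight, given luciferin plus IBMX (each 0.5 mM as added) for 1 h at 37 °C, then compound for 1 h at 37 °C. Luminescence was read after 15 min at room temperature.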
# TRPML1 ag: qHTS for Agonists of the Human Mucolipin Transient Receptor Potential 1 (TRPML1). Mucolipin-1 (Homo sapiens), Q9GZU1. TRPML1-expressing cells, Ca2+ dye fluorescence, FDSS. activation, % (test concentration not listed). actives 0.12% (n = 410,000). AID 624414, 2012; in the data active means activation above about 50%; inconclusive means mostly about 30% to 49%; further: 0% is about no effect
#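 In this qHTS format, compounds were pin-transferred onto Ca8-dye-loaded TRPML1-DL cells induced with Tet overnight, and intracellular Ca2+ fluorescence was recorded kinetically for 110 s after a 10 s baseline. A subsequent 4uM final 54-4 (EC80) addition followed by a second 110 s read served as the antagonist phase.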
# TRHR PAM: qHTS for Small Molecule Agonists and Allosteric Enhancers of Human TRH Receptor: Primary Screen for Enhancers; Thyrotropin-releasing hormone receptor (Homo sapiens), P34981; TRHR cells, fluo-8 calcium fluorescence, EC20 TRH enhancement; enhancement, % at 2 µM; actives 0.66% (n = 360,000); in the data active means enhancement above about 30%; further: 0% is about no effect
#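 Enhancer read-out: after compound pinning and an initial kinetic agonist-mode read, an EC20 of TRH (10 nM final) was injected and fluo-8 calcium signal (Ex 480/Em 530) followed at 1 s/cycle for 100 cycles in TRHR-expressing cells.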
# GLP1R cytotox: qHTS of GLP-1 Receptor Inverse Agonists: Cytotox Screen; HEK293 cAMP-luciferase reporter cells, luminescence, 24 h; Potency, µM (top dose mostly 38.3 µM), without a hit: at the top dose activity change, negative = inhibition, most hits filed as inhibitors; actives 0.13% (n = 410,000); AID 624418, 2012;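 further: loss of luciferase light is scored as toxicity; potency means the concentration at half of the fitted maximal effect; on the % scale 0 is the no-effect control and ±100 the full control effect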
#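 Cells in DMEM/10% Nu serum/1% pen-strep, 1536-well format. Pre-incubated 12 h, dosed with 23 nL compound, incubated a further 24 h. Luciferase detection, 12 min at room temp, luminescence.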
# TRHR ag: qHTS for Small Molecule Agonists and Allosteric Enhancers of Human TRH Receptor: Primary Screen for Agonists; activation, % at 2 µM; actives 0.18% (n = 360,000); TRHR cells, calcium flux fluo-8, FDSS agonist mode; AID 493084, 2011; in the data active means activation above about 30%; further: 0% is about no effect
#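 Read-out: compound-evoked intracellular calcium rise in TRHR cells, fluo-8 dye, kinetic FDSS fluorescence at 1 s/cycle following a 10-cycle baseline. Cells cultured overnight before dye loading (30 min–1.5 h, RT).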
# An asterisk follows results filed as active; i = inactive; ? = inconclusive; . = not tested or not shown; [ ] = remark or other dose. Hits are enriched below; roughly 0.93% of the tested compounds scored in any of these assays. Unless noted, the call rests on the fitted dose curve; in most records, active means well fitted curve in the direction sought with a large enough effect; inconclusive means small, poorly fitted or top-dose-only effect, or another doubt; inactive means no such curve, though single readings can be large; an effect the other way counts as inactive or inconclusive.
SMILES,TRPML1 inh,PTHR1 ag,TRPML1 ag,TRHR PAM,GLP1R cytotox,TRHR ag
Cc1ccc(N2C(=O)c3cccc4c(N)ccc(c34)C2=O)c2cccnc12,-0.2,-21.6%,90.4*,26.4,16.2%,158.0*
CC(=O)N1C(c2ccccc2O)C[C@]2(C)CC(=O)NC12 (some centres undefined),-0.2,-1.2%,0.1,36.0*,-2.8%[7.66 µM],0.5
Nc1nc(NCc2ccc(Cl)cc2Cl)c2[nH]cnc2n1,.,.,-0.3,.,.,.
COc1ccccc1Nc1c2c(nc3ccc(NC(=O)c4ccc(OC)c(OC)c4)cc13)CCCC2,12.4,-68.7%,0.8,4.0,?,-0.4
CCOC(=O)c1cnc(-n2nc(C)cc2C)nc1Nc1ccc2c(c1)OCO2,.,.,.,32.5*,.,-1.2
CCCCC(O)C(=O)Nc1cc(C(F)(F)F)ccc1Cl (centres undefined),.,.,.,1.0,.,-2.7
COc1ccccc1/C=C/C=N/n1c(-c2n[nH]c3c2CCC3)n[nH]c1=S,-6.4,i,-0.9,-0.3,-19.4%,0.5
COc1ccc(OCC(=O)N/N=C2/C=C(C)CC2)cc1,7.8,-0.7%,-0.2,33.2*,-20.0%,0.2
Cc1ccnc(NS(=O)(=O)c2ccc(N3C(=O)C4CCCCC4C3=O)cc2)n1 (centres undefined),-9.5,-18.3%,0.7,37.2*,-11.8%,-0.7
COc1cc2c(NC3CCN(C)CC3)nc(N3CCCCC3)nc2cc1OCCCN(C)C,.,.,-0.2,.,.,.
O=C(c1cnn(-c2cccc(F)c2)c1-n1cccc1)N1CCN(c2ccccc2F)CC1,-12.8,-28.6%,70.6*,-0.3,0.4%,-0.4
S=c1[nH]nc(-c2n[nH]c3c2CCC3)n1/N=C/C=C/c1ccco1,0.4,i,-1.0,39.2*,0.4%,-1.1
CN(C)c1ccc(/C=C/c2ccnc3c([N+](=O)[O-])cccc23)cc1,.,.,-0.2,.,.,.
O=C(c1ccccc1F)N1CCN(c2cccc(C(F)(F)F)c2)CC1,-3.4,-15.7%[57.5 µM],1.9,0.3,-3.7%,-0.8
C[n+]1ccc(C(c2c[nH]c3ccccc23)c2cc[n+](C)c3ccccc23)c2ccccc21,.,.,1.1,.,.,.
COc1ccc(C(=O)NC(=S)N2CCN(c3ccccc3OC)CC2)cc1,10.5,-5.5%,3.4,-4.1,4.47µM*,-1.7
NC(=O)CC(c1ccccc1)c1ccc2c(c1)OCO2 (centres undefined),14.1,i,-1.1,33.1*,15.0%,0.0
O=C(C1=C[C@@H](c2csc3ccccc23)C[C@@H](OCc2ccc(CO)cc2)O1)N1CCN(Cc2ccccc2)CC1,-5.9,-8.8%,0.5,30.5*,-0.1%,1.0
COc1ccc(C(=O)c2sc3nc4c(c(C(F)(F)F)c3c2N)CN(C(C)=O)CC4)cc1OC,-15.0,-18.2%,10.3,7.5,-10.5%,8.6
Cc1ccc2c(c1)C/C(=C/c1ccc(N(C)C)cc1)C2=O,.,.,55.2*,.,.,.
O=C(COC(=O)c1cc(=O)[nH]c2ccc(Br)cc12)c1ccccc1,8.8,i,5.7,32.9*,-12.7%,-2.4
CC(=O)Nc1sc(NC(=O)c2ccccc2)nc1-c1cccs1,6.0,-22.1%[57.5 µM],-0.3,6.8,-16.1%,-0.4
O=C(CNS(=O)(=O)c1ccc2ccccc2c1)OCc1csc(-c2ccccc2)n1,-11.0,-42.9%,1.2,2.4,-6.5%,1.2
CN1CCc2sc(NC(=O)Cc3ccccc3)c(C(=O)Nc3ccc(Cl)cc3)c2C1,.,.,.,3.4,.,0.6
COc1cc(/C=C(\C#N)c2ccccn2)cc(OC)c1O,30.0,12.2%,19.8,4.7,10.3%,47.0*
SMILES,TRPML1 inh,PTHR1 ag,TRPML1 ag,TRHR PAM,GLP1R cytotox,TRHR ag
C=CCn1c(-c2csc(-c3ccccc3)n2)n[nH]c1=S,9.8,i,0.6,13.6,11.2µM*,-0.2
Cc1ccccc1NC(=O)CCn1nc(-c2ccc(Cl)cc2)c2ccccc2c1=O,3.2,-17.9%,1.6,37.1*,-1.7%,-0.8
COc1ccccc1CC(=O)NCc1csc(-c2cccs2)n1,4.4,-13.7%,0.1,0.1,6.7%,-0.2
O=C(NCc1ccccc1Cl)c1ccc(CS(=O)(=O)c2ccc(Br)cc2)o1,0.4,-96.1%,11.2,39.8*,4.8%,-0.4
O=C1C(=O)C(c2ccc(O)cc2O)Oc2cc(O)cc(O)c21 (centres undefined),.,.,0.4,.,.,.
CC(=O)c1cccc(NC(=O)CSc2nc3c(=O)n(C)c(=O)n(C)c3n2C)c1,8.9,i,1.4,33.9*,0.7%,0.3
Cc1ccc(S(=O)(=O)Oc2ccccc2)cc1,-5.9,i,0.3,.,-7.1%,.
COc1ccccc1CC(=O)NO,.,.,0.3,.,.,.
CCCOC(=O)c1c(NC(=O)c2nc3ncccn3n2)sc(C(=O)OCC)c1C,1.3,i,-1.0,-2.6,0.6%,-0.8
COc1ccc(CC(=O)NO)cc1OC,.,.,0.0,.,.,.
CC(C)(C)n1ncc2c(=O)n(Cc3cccc(-c4ccccc4)c3)cnc21,38.5,.,3.8,.,.,.
O=C1C2C(c3ccccc3)C=CC(c3ccccc3)C2C(=O)N1C1CCCCC1 (centres undefined),-6.8,i,-0.1,35.3*,-1.9%,-0.4
O=C1NC(c2cccc(Cl)c2)Oc2ccccc21 (centres undefined),-6.6,i,0.4,31.9*,-4.1%,-0.1
CN(C)c1nc(N(C)C)nc(N(C)C)n1,16.6,1.5%,0.1,-5.4,10.2%,0.4
CCOC(=O)N1CCN(C(=O)CCn2c(=S)[nH]c3ccsc3c2=O)CC1,48.0,i,1.0,38.9*,12.8%,-1.4
COc1ccc(-c2[nH]ncc2CN2CCCN(c3ccccc3)CC2)c(F)c1,-0.2,-17.5%,-0.5,-3.5,-3.5%,1.0
CN(C)c1ccc(/C=C/c2ccnc3ccccc23)cc1,.,.,19.9,.,.,.
